Sampled rows, rich in hits. Any-hit rate of the full collection: about 0.28%.
mcGAS inh: blocks mouse cGAS activity | hit rate 0.15% among 160,000 | AID 1259399 | recombinant cGAS, Kinase-Glo ATP depletion luminescence | inhibition, % at 12.5 µM | Q8C6L5;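 further: 0% = negative control wells and 100% = reference inhibitor with no enzyme activity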
Target sequence (Q8C6L5 whole entry, looked up): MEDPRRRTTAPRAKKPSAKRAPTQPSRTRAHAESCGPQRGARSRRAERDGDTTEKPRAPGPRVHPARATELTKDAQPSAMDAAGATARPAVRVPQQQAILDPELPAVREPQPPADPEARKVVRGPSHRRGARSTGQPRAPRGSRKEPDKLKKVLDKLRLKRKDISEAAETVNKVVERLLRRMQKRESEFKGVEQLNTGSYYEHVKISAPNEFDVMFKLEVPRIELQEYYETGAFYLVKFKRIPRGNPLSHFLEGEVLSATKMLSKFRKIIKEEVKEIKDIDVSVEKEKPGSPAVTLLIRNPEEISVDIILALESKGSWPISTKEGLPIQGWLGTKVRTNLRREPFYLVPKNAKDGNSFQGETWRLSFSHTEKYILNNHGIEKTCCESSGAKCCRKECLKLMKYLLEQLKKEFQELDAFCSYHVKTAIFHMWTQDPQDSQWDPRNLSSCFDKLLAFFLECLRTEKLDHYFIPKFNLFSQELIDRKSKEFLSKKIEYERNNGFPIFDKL
hcGAS inh: blocks human cGAS activity. Q8N884. AID 1259398. hit rate 0.081% among 290,000. inhibition, % at 12.5 µM. recombinant h-cGAS, ATP depletion, Kinase-Glo luminescence;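 further: 0% = vehicle reaction and 100% = reaction without DNA for no activity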
NPYLR7 agonist: activates Aedes aegypti NPYLR7 receptor. HEK293T NPYLR7/Galpha15, GCaMP6s calcium fluorescence. activation, % at 10 µM. hit rate 0.15% among 270,000. AID 1259423; in the data active means activation above about 40%;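 further: 0% = vehicle and 100% = reference agonist at the receptor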
The depositor's hits bear a star; . = no result shown; ! = not confirmed by another sample. Unless noted, no stated cut-off is given here; in the data, active means inhibition above about 40%; inactive means the rest.

SMILES | mcGAS inh | hcGAS inh | NPYLR7 agonist
COc1cc(C=C2C(=O)N(C)C(=O)N(C)C2=O)cc(I)c1O | 12 | 12 | 5
Cc1cc2c(c(-c3ccc4c(cnn4C)c3)c1)OC(CN)C2 (stereo unspecified) | . | -4 | 76*
Cn1nnnc1SCc1cc2c(cc1Br)OCO2 | -2 | 66* | 0
Cc1ccn2c(=O)c(NC(=O)c3cccc(C(F)(F)F)c3)c(C)nc2c1 | . | -11 | 4
OC[C@@H](O)C(O[C@@H]1O[C@H](CO)[C@H](O)[C@H](O)[C@H]1O)[C@H](O)[C@@H](O)CO (stereo partly specified) | . | -4 | .
O=C(CCn1c(Cc2c(Cl)cccc2Cl)nc2ccccc21)NCCN1CCCC1 | 0 | 46* | .
O=C(Nc1nc2ccc(F)cc2s1)c1cccc(S(=O)(=O)N2CCOCC2)c1 | -4 | -4 | 9
CCN1C(=O)/C(=C\C=C2/Sc3ccccc3N2CC)N(c2ccccc2)C1=S | -4 | -5 | -2
CC(=O)c1cc(C(=O)Nc2cnc3n2CCCC3)c(=O)[nH]c1C | -22 | -4 | 1
Cc1nc(=O)c(-c2ccccc2)c(C)n1-c1ccccc1 | . | -4 | -12
Cc1ccc(C(=O)NCCn2nc(C)c(Cl)c2C)cc1 | . | -6 | 0
Nc1nc(Cl)nc2c1ncn2[C@@H]1O[C@H](COP(=O)(O)OP(=O)(O)OP(=O)(O)O)[C@H](O)C1O (stereo partly specified) | 9 | 2 | 129*
O=C(O)c1csc(CSc2nnc(-c3ccncc3)n2-c2cccc(C(F)(F)F)c2)n1 | 1 | 1 | 49*
Cc1cc2c(C(C)C)c(O)c(O)c(C=O)c2c(O)c1-c1c(C)cc2c(C(C)C)c(O)c(O)c(C=O)c2c1O | 48*! | -7 | -3
CCc1ccc(C(=O)Nc2c(-c3cc(C)cc(C)c3)nc3cc(C)ccn23)cc1 | -8 | -10 | -9
COc1cc(=O)n(-c2ccc(C)cc2)nc1C(=O)N1c2ccc(F)cc2CCC1C (stereo unspecified) | -8 | -6 | 10
Cc1nc(C=CC(=O)N(Cc2ccccc2)C2CCS(=O)(=O)C2)cs1 (stereo unspecified) | . | -2 | 2
CC(C)(C)c1cc2nc(C(=O)N3CCc4ccccc4C3)cc(-c3ccccc3F)n2n1 | 1 | 1 | -13
C=c1[nH]n(-c2ccccc2)c(=O)c1=CC=C1N(C)c2ccccc2C1(C)C | . | -9 | 19
O=C(Nc1ccc(F)cc1)N1CCN(CC(OCc2ccc(C(F)(F)F)cc2)c2ccc(Cl)cc2)CC1 (stereo unspecified) | -9 | -10 | .
COc1cc(C)c2c(c1C=O)Oc1c(c(C)c(O)c3c1C(O)OC3=O)OC2=O (stereo unspecified) | 41* | 70* | -13
CCOc1cc(C=O)c(O)c(C=O)c1 | . | 15 | 827*
CCN1CCc2c(sc(NC(=O)c3ccccc3)c2-c2nc3ccccc3s2)C1 | 6 | 17 | 91*
Cn1c(C(C#N)=Cc2ccc([N+](=O)[O-])s2)nc2ccccc21 | . | -4 | 10
CCOC(=O)c1sc(N)c(C(N)=O)c1C | . | -9 | 1
SMILES | mcGAS inh | hcGAS inh | NPYLR7 agonist
CNC(=O)CSc1cn(CC(=O)N2CCCCC2)c2ccccc12 | -8 | -4 | -3
Clc1ccc(N2CCC3(CC2)NCCc2[nH]cnc23)cc1 | . | -6 | 7
Cc1cc(Cl)ccc1NC(=O)C(C)NC(=O)Nc1ccccc1 (stereo unspecified) | -17 | -10 | 1
Cc1ccc(C2=NN(C(=O)CN3CCN(C)CC3)C(c3ccccc3Cl)C2)cc1 (stereo unspecified) | 0 | 1 | 45*
Cc1cc(Br)ccc1NC(=O)CNC(=O)CCN1C(=O)COc2ccccc21 | -6 | -7 | 0
CCCC[n+]1c(C)cc(C=C2Sc3ccccc3N2CC)cc1C | . | 2 | 258*
CC(C)NC(=O)C(C#N)=Cc1ccc(Cl)cc1Cl | 10 | -1 | 0
CS(=O)(=O)c1ccc(NC(=O)CCl)cc1 | . | -12 | 32
NS(=O)(=O)c1ccc(NC(=O)c2cc3cc(Cl)ccc3oc2=O)cc1 | -6 | 5 | 1
C=CCN1C(=O)/C(=C\c2ccc(N(C)C)cc2)SC1=S | -7 | -7 | 7
CCC1=C(C(=O)OC)C(c2cccc(F)c2)N2C(CC(=O)N3CCc4ccccc4C3)=CSC2=N1 (stereo unspecified) | -4 | -8 | .
CS(=O)(=O)Nc1nc2n(n1)C(c1ccccc1)CC(c1ccc(Cl)cc1)=N2 (stereo unspecified) | . | 0 | 66*
O=C1c2ccccc2-c2nc3nonc3nc21 | 53* | 1 | 0
O=C(c1cnn(-c2ccccc2)n1)N1CCCC(c2nnc(-c3ccccc3F)s2)C1 (stereo unspecified) | . | -5 | -8
FC(F)(F)c1cc(-c2cccs2)nc2ncnn12 | -2 | -5 | 95*
O=C(N[C@@H]1CCCCC1NC(=O)C1CCCN(C(=O)C2C[C@H]2c2ccccc2)C1)c1ccccc1 (stereo partly specified) | -10 | -5 | .
CC(Sc1nnc(-c2ccccc2F)n1C1CC1)C(=O)c1ccc2c(c1)NC(=O)CO2 (stereo unspecified) | -5 | -5 | -3
COc1ccc(/C=C2\Oc3c(ccc4c3CN(Cc3ccncc3)CO4)C2=O)cc1OC | -9 | -4 | 83*
Cc1cc2c(c(-c3cccs3)c1)OC(CN)C2 (stereo unspecified) | . | -9 | 0
O=c1[nH]c2c(Cl)c(Cl)c(Cl)cc2o1 | 82* | 49* | -6
COc1ccc(N=C(N)N)cc1 | . | -7 | 5
CCc1cc2c(cc3c(=O)n(CC(=O)O)ncn32)s1 | -3 | 2 | 4
CC1(C)CC(=O)C2C(=Nc3[nH]c(=S)[nH]c(=O)c3C2c2ccc3c(c2)OCO3)C1 (stereo unspecified) | -4 | -6 | 43*
CCOC(=O)Cn1ncc2c1CCN(C(=O)CC(C)(O)C(F)(F)F)C2 (stereo unspecified) | . | -4 | 2
NC(=S)NN=C(C(=O)c1ccccn1)c1ccccn1 | . | -7 | -3
SMILES | mcGAS inh | hcGAS inh | NPYLR7 agonist
CCOC(=O)c1ccccc1-c1c2ccc(=N)cc-2oc2cc(N)ccc12 | -12 | -2 | 120*
CC(C)c1nc(NC(=O)CS(=O)(=O)C2CCCC2)n(C)n1 | . | -10 | 3
COc1cc(NC(=O)c2ccco2)c(OC)cc1Cl | . | -11 | 24
CCOCCCN1COc2ccc3c(c2C1)O/C(=C\c1cccc(OC)c1OC)C3=O | -6 | -3 | 22
NC(=O)c1cnc(Sc2ccc3[nH]c(=O)oc3c2)c(Cl)c1 | -15 | -8 | 16
COc1ccc(C)cc1-n1c(Cn2ccnc2)nnc1SCC(=O)O | . | -4 | 13
COc1cc2c(cc1OC)C(c1cccc(Cl)c1)N(C(=O)c1c(F)cccc1F)CC2 (stereo unspecified) | 1 | -4 | -9
COc1cc(C(=O)NCCn2ncc3c(=O)n(Cc4ccc(F)cc4)cnc32)cc(OC)c1OC | -9 | -6 | -5
Cc1nc(Sc2nnc3ccccn23)c2c3c(sc2n1)CCCC3 | -7 | -3 | 43*
O=C1NC(=S)S/C1=C\C(Br)=C\c1ccccc1 | 52* | -8 | 0
COc1ccc(CN(Cc2ccco2)C(=O)c2cccc(Br)c2)cc1OCc1nc(CO)cs1 | -2 | 0 | 2
O=C(CN1C(=O)C(c2ccccc2)NC(=O)c2ccccc21)NCCn1cccc1 (stereo unspecified) | . | -5 | 1
CCC(C)[n+]1c(C)cc(C=C2Sc3ccccc3N2CC)cc1C (stereo unspecified) | . | -4 | 78*
O=C(CC(c1ccc2c(c1)OCO2)c1c[nH]c2ccccc12)NCCN1CCCCC1 (stereo unspecified) | -7 | -7 | -3

From PubChem BioAssay
